# Results taken from PubChem BioAssay AID624167 (Sanford-Burnham Center for Chemical Genomics, 2012).
# Assay: Peg3 promoter luciferase inhibitors, potency, dose response, cell-based, HeLa, CREF/GAPDH counter-screen panel (AID 624167)
# Conditions: CREF/GAPDH counter-screens; run 2, dose range 1, at 100 µM (top of the series)
row,Compound,inhibition [%]
1,COC(COC(N)=O)C1=C(N2CC2)C(=O)C(C)=C(N2CC2)C1=O (stereo not drawn),89
2,C=Cc1cc(OC)c2c(c1)c(=O)oc1c2cc(OC)c2c(O)ccc(C3OC(C)C(O)C(C)(O)C3O)c21 (stereo not drawn),40.5
3,CC(=O)OC1CC[C@]2(C#N)[C@H]3CC[C@]4(C)[C@H](C5C=CC(=O)O5)CCC4(O)C3CCC2(O)C1 (stereo partly drawn),83.6
4,COc1cc2nc(CN3CC=C(c4ccccc4)CC3)[nH]c(=O)c2cc1OC,59.5
5,O=C(CSC1c2ccccc2-c2ccccc21)N/N=C/c1ccccc1O,53.7
6,CC1=CC2/C=C(\C)CCC(O)C(O)/C=C/C(=O)C23C(=O)NC(CC(C)C)C3C1C (stereo not drawn),100
7,CCC(c1nnnn1-c1ccc2c(c1)OCCO2)N1CCC(n2c(=O)[nH]c3ccccc32)CC1 (stereo not drawn),100
8,CC(=O)OC1(C)CC(C)C(=O)C(C(O)CC2CC(=O)NC(=O)C2)C1 (stereo not drawn),95.8
